# Values joined by “and” are separate entries in the source; they are usually repeats but may differ in a detail not shown here. Equal values may be shown once. More than one record can exist for a structure, and the calls need not agree. Active and inactive are the calls of the source.
# Tests used:
# [1] = small molecules captured by biotinylated probe aFSTL3 – biochemical, small-molecule microarray, fluorescence 635/667, stem cell growth factor project, primary screen (AID 1064); details: higher = more signal;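 also: measures binding of the biotinylated anti-FSTL3 antibody to printed compounds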
# [2] = binders from COS7 lysate, DM2A8 probe, primary screen, torsin A project, cell lysate, small-molecule microarray, fluorescence 635/667 (AID 1065); details: higher = more signal, COS7 lysate expressing mutant human TOR1A
# [3] = small molecules captured by biotinylated probe aFGF2 – biochemical, small-molecule microarray, fluorescence 635/667, stem cell growth factor project, primary screen (AID 1067); details: higher = more signal;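 also: measures binding of biotinylated aFGF2 protein to printed compounds on slides; z-score merges feature fluorescence and signal-to-noise across triplicate slides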
# [4] = small molecules captured by biotinylated probe aFGF10 – biochemical, small-molecule microarray, fluorescence 635/667, stem cell growth factor project, primary screen (AID 1071); details: higher = more signal;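 also: score merges 667 nm spot intensity and signal to noise from triplicate slides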
# [5] = target: Neurogenic locus notch homolog protein 2 (Homo sapiens) (UniProt Q04721); assay: small molecules binding Notch2 protein – biochemical, small-molecule microarray, 635 nm fluorescence, stem cell growth factors, primary screen (AID 1073); details: higher = more signal
# Sequence of Neurogenic locus notch homolog protein 2 (Homo sapiens) (Q04721 whole entry, looked up, canonical isoform): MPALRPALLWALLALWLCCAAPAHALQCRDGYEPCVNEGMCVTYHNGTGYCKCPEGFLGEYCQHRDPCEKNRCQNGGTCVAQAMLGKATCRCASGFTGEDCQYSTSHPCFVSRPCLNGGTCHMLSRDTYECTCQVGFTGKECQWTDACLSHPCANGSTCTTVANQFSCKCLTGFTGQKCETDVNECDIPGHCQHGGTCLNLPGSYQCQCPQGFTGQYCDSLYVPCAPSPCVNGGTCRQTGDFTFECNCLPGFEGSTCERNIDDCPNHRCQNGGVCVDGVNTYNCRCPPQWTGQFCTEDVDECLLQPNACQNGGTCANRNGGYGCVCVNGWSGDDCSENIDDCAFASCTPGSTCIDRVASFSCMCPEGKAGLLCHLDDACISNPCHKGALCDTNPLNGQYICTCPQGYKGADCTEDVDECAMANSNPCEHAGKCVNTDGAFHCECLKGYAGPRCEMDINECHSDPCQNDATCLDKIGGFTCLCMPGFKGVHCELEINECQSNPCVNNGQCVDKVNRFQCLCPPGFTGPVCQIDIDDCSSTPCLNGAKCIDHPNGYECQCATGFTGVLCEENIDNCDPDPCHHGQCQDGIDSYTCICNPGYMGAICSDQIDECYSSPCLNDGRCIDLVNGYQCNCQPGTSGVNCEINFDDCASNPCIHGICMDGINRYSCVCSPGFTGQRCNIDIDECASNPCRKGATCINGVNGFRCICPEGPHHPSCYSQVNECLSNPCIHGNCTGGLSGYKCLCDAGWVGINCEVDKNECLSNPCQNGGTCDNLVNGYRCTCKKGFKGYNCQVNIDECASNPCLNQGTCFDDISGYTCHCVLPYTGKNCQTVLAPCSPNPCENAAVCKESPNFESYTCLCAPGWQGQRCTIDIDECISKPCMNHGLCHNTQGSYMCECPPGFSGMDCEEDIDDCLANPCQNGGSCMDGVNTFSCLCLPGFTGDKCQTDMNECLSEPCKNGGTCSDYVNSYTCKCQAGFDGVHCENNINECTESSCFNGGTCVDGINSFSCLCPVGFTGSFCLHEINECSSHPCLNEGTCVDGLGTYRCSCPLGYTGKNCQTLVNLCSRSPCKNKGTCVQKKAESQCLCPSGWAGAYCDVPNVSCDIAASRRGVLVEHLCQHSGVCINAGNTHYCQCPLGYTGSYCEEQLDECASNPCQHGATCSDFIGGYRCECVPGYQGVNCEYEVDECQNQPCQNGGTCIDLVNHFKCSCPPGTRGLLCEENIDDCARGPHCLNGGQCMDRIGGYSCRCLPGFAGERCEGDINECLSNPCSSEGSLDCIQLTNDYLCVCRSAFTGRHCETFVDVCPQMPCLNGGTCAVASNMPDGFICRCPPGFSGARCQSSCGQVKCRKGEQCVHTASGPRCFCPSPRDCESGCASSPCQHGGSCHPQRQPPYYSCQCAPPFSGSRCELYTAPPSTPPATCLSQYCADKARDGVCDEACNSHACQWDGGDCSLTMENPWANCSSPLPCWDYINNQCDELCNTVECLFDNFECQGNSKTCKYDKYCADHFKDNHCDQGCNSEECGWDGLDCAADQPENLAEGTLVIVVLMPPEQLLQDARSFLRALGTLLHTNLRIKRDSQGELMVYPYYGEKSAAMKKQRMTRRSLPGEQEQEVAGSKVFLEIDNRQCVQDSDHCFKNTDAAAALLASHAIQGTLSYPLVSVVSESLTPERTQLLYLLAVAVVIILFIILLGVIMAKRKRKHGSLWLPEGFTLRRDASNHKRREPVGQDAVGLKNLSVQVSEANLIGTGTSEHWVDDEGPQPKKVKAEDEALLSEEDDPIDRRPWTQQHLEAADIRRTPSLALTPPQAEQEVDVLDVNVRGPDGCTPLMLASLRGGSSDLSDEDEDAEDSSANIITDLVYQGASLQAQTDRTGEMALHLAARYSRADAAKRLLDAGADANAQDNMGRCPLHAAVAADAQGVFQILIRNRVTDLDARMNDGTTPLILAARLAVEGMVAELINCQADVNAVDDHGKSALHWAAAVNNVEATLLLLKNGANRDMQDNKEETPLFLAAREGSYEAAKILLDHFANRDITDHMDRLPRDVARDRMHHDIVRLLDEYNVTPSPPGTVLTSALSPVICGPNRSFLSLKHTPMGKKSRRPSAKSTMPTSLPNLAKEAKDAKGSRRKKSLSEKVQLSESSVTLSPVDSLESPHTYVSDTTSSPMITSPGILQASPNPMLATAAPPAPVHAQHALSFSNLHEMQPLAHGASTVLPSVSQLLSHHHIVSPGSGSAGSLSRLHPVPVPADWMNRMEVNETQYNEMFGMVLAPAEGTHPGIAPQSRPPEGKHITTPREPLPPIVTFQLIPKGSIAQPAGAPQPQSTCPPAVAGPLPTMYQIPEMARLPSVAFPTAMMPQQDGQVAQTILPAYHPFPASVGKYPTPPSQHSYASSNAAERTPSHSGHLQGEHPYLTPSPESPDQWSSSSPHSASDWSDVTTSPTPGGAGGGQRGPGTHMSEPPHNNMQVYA
# [6] = target: Pro-neuregulin-1, membrane-bound isoform (Homo sapiens) (UniProt Q02297); assay: small molecules binding neuregulin-1 protein – biochemical, small-molecule microarray, fluorescence 635/667, psychiatric disease protein project, primary screen (AID 1075); details: NRG1 binding, 635 nm fluorescence, higher = more signal;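 also: score combines 667 nm spot fluorescence with signal to noise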
# Sequence of Pro-neuregulin-1, membrane-bound isoform (Homo sapiens) (Q02297 whole entry, looked up, the tested form may be a part, canonical isoform): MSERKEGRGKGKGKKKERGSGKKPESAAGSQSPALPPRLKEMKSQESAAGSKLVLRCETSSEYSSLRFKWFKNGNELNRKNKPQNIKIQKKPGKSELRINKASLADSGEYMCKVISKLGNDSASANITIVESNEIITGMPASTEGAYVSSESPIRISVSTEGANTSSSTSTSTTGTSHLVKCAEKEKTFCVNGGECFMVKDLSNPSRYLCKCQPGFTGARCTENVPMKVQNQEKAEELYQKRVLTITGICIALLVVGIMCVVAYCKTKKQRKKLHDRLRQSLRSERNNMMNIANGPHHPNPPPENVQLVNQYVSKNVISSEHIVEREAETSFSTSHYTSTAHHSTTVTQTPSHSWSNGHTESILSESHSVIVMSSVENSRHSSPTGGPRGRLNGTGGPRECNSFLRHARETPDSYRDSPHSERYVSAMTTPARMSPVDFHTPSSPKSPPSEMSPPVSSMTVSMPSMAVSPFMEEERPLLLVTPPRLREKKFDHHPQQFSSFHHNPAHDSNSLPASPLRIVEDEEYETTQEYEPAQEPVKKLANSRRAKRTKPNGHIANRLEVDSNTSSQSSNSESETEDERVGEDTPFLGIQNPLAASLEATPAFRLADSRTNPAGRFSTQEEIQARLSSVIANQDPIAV
# [7] = system: Neuregulin-1 EGF-like domain; assay: small molecules binding NRG1 EGF domain – biochemical, small-molecule microarray, 635 nm fluorescence, primary screen (AID 1081); details: higher = more signal;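 also: binding of the protein to compounds printed on small-molecule microarray slides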
# [8] = FRG1 expression reporter modulators in myotubes – cell-based, C2C12 myotubes, firefly/Renilla luciferase, luminescence, FRG1 inhibition for FSHD, primary screen (AID 1084); details: FRG1 promoter luciferase, higher = more signal, called active from +8 up or from −8 down
# [9] = small molecules captured by biotinylated probe aFST – biochemical, small-molecule microarray, fluorescence 635/667, stem cell growth factor project, primary screen (AID 1086); details: higher = more signal;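 also: score merges 667 nm fluorescence with signal-to-noise of each printed compound spot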
# [10] = binders of probe aHhip on microarray, primary screen, stem cell growth factor project, biochemical, small-molecule microarray, fluorescence 635/667 (AID 1087); details: higher = more signal;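 also: score merges spot fluorescence at 667nm with spot signal to noise ratio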
# [11] = system: PRMT1 (protein arginine N-methyltransferase 1); assay: small molecules binding arginine methyltransferase PRMT1 – biochemical, small-molecule microarray, 635 nm fluorescence, primary screen (AID 1088); details: higher = more signal;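 also: binding of Prmt1 protein to compounds spotted on small-molecule microarray slides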
# [12] = growth effects on S. cerevisiae YJM789 – YJM789 clinical isolate, OD600, 24 h, basal, primary screen (AID 1089); details: higher = more signal, called active from +8 up or from −8 down;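 also: growth of clinical yeast isolate S. cerevisiae YJM 789 seeded 1000 cells per well; test concentration not given here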
# [13] = S. pombe growth modifiers, basal conditions – strain 972, OD600, 24 h, no modulator, primary screen (AID 1090);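 also: basal condition with compound alone and no growth modifier present; test concentration not given here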; details: S. pombe 972 growth, higher = more signal, called active from +8 up or from −8 down
# [14] = budding yeast growth modifiers under rapamycin – strain BY4716, OD600, 96 h, primary screen (AID 1091); also: test concentration not given here; details: S. cerevisiae BY4716 + rapamycin, higher = more signal, called active from +8 up or from −8 down
# [15] = target: Torsin-1A-interacting protein 2 (Homo sapiens) (UniProt Q8NFQ8); assay: small molecules binding lysate-expressed LULL1 – cell lysate, human LULL1 lysate, 635/667 nm fluorescence, primary screen (AID 1092); details: small-molecule microarray, hLULL1 lysate binding, 635 nm fluorescence; higher = more signal;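 also: probe is lysate of COS7 cells overexpressing human LULL1; score merges per-feature 667 nm fluorescence with signal-to-noise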
# Sequence of Torsin-1A-interacting protein 2 (Homo sapiens) (Q8NFQ8 whole entry, looked up): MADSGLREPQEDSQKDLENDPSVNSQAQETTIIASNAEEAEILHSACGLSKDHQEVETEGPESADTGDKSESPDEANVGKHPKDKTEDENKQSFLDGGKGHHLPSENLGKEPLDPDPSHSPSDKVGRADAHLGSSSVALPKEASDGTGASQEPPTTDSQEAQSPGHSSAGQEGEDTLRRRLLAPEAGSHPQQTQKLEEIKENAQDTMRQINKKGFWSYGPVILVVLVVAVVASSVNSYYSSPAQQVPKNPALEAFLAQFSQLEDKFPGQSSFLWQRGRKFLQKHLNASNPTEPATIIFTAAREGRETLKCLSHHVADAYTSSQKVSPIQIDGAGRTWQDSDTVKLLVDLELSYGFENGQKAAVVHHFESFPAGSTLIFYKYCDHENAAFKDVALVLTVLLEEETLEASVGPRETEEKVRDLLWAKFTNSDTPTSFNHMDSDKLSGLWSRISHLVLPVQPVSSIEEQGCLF
# [16] = optical density change of DRC41 E. coli – strain DRC41, OD650, 24 h, E. coli filamentation project, primary screen (AID 1093);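 also: MC1000 strain lacking acrAB efflux and sulA so SOS filamentation is blocked; test concentration not given here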; details: E. coli DRC41 growth, higher = more signal, called active from +8 up or from −8 down
# [17] = probe aLefty2 binding to arrayed compounds – biochemical, biotinylated probe, 635/667 nm fluorescence, primary screen (AID 1094); details: small-molecule microarray, higher = more signal;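 also: score merges spot fluorescence near 667 nm with spot signal-to-noise ratio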
# [18] = system: Noggin (protein binding on small-molecule microarray); assay: small molecules binding Noggin protein – biochemical, 635/667 nm fluorescence, primary screen (AID 1095); details: 635 nm fluorescence, higher = more signal;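 also: score merges 667 nm feature fluorescence with signal to noise over triplicate slides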
# [19] = target: Neurogenic locus notch homolog protein 3 (Homo sapiens) (UniProt Q9UM47); assay: small molecules binding NOTCH3 protein – biochemical, 635/667 nm fluorescence, primary screen (AID 1096); details: small-molecule microarray, 635 nm fluorescence, higher = more signal
# [20] = probe aEGFR binding to arrayed compounds – biochemical, biotinylated probe, 635/667 nm fluorescence, primary screen (AID 1097); details: small-molecule microarray, higher = more signal;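 also: probe is a biotinylated anti-EGFR antibody binding compounds printed on slides; score combines fluorescence near 667 nm and signal to noise of each spot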
Structure (SMILES),composite z-score [1],composite z-score [2],composite z-score [3],composite z-score [4],composite z-score [5],composite z-score [6],composite z-score [7],z-score [8],composite z-score [9],composite z-score [10],composite z-score [11],z-score [12],z-score [13],z-score [14],composite z-score [15],z-score [16],composite z-score [17],composite z-score [18],composite z-score [19],composite z-score [20]
C=CCN(CCCC)C(=O)C1N(CCOCCO)C(=O)C2C(C(=O)O)C3C=CC21O3 (stereo not given),0.398 and 0.725,-1.98 and -0.776,-0.209 and -0.116,-1.13 and -0.467,-1.17 and -2.39,1.64 and -0.729,1.61 and 1.51,0.75 (inactive) and 0.0827 (inactive),-0.792 and -1.02,-0.169 and -0.306,-0.779 and -1.02,0.784 (inactive) and 1.05 (inactive),0.269 (inactive) and 0.777 (inactive),1.11 (inactive) and 1.07 (inactive),2.94 and -0.643,0.489 (inactive) and 0.0433 (inactive),-0.0065 and -0.291,-2.5 and -2.13,-0.298 and -1.36,-0.326 and -0.314
CCN1C(=O)[C@H]2[C@H]3[C@H](O)[C@H](O)CC(=NOC[C@@H](O)COCc4ccco4)[C@@H]3CC[C@H]2C1=O,-0.841 and -0.446,2.37 and 0.0438,-0.235 and -0.132,-0.507 and 0.352,-0.413 and -0.498,-0.538 and -0.26,0.837 and 1.12,0.235 (inactive) and 0.417 (inactive),-0.104 and -0.45,-0.0645 and 0.154,1.4 and 0.727,0.686 (inactive) and 0.102 (inactive),0.315 (inactive) and 0.174 (inactive),1.29 (inactive) and 0.945 (inactive),-1.03 and 0.493,0.0584 (inactive) and -1.13 (inactive),-0.266 and -0.44,0.445 and -0.121,-0.365 and -0.32,0.0747 and -0.0413
CCOC(=O)c1ccc(NC(=O)O[C@H]2[C@H](OC(=O)Nc3ccccc3)[C@H](OC(=O)Nc3ccccc3)[C@@H](OC)O[C@@H]2CO)cc1,0.496 and 0.0126,1.19 and 1.58,0.171 and 0.0495,1.2 and 0.986,1.44 and 0.73,1.68 and 1.8,1.3 and 1.35,0.822 (inactive) and -1.03 (inactive),1.18 and 0.937,-0.24 and -0.141,1.53,1.65 (inactive) and 0.863 (inactive),1.87 (inactive) and 1.43 (inactive),-1.19 (inactive) and 8.89 (active),3.01 and 3.02,0.626 (inactive) and 0.455 (inactive),0.375 and 0.0544,0.536 and 1.04,1.04 and 1.05,0.445 and -0.0118
C=CCN1C(=O)[C@]2(O[C@H](CCn3cc(CCO)nn3)[C@@H]([Si](C)(C)c3ccc(OC)cc3)[C@@H]2C)c2cc(N3C(=O)c4cccc5cccc3c45)ccc21,-0.298 and -0.359,1.1 and -0.4,-0.0069 and -0.0563,0.678 and 0.735,0.285 and 0.226,1.19 and 0.465,1.03,-2.77 (inactive) and -2.7 (inactive),0.115 and -0.305,-0.0618 and 0.157,1.27 and 1.46,1.25 (inactive) and 0.648 (inactive),1.82 (inactive) and 1.64 (inactive),36.8 (active) and 36.6 (active),1.73 and 1.57,1.43 (inactive) and 0.793 (inactive),-0.166 and -0.177,0.708 and 0.778,0.644 and 0.979,-0.0828 and -0.238
